BJeLR viability: BJeLR cell viability loss. BJeLR (HRASV12) viability, CellTiter-Glo ATP luminescence, 48 h. inhibition, % (no concentration beside the values). 300,000 tested, 0.17% active. AID 1554; in the data active = inhibition above about 50%
Sa RN4220 lethal: kills Staphylococcus aureus RN4220. 330,000 tested, 0.33% active. S. aureus RN4220 growth, OD600, 16 h. inhibition, % (concentration not given with the values); in the data active = inhibition above about 85%
3CLpro inhibitor: SARS-CoV 3CLpro protease inhibition; P0C6X7; recombinant SARS-CoV 3CLpro, quenched FRET peptide cleavage; inhibition, % at 6 µM; 290,000 tested, 0.14% active; AID 1706; in the data active = inhibition above about 12%
DUSP3 inh: inhibitors of human VHR1 phosphatase (DUSP3); inhibition, % at 13.3 µM; 290,000 tested, 0.52% active; AID 1654; recombinant VHR phosphatase, pNPP absorbance; in the data active = inhibition above about 50%
PrPC surface inh: reduces human prion protein on the cell surface; cell surface PrPC, TR-FRET read-out; inhibition, % at 13.8 µM; 370,000 tested, 0.43% active; in the data active = inhibition above about 24%
Sa ugtP lethal: kills S. aureus RN4220 lacking UgtP | S. aureus RN4220 ugtP deletion, OD600 growth, 16 h | AID 1259309 | 330,000 tested, 0.54% active | growth inhibition, % (concentration not given with the values); in the data active = growth inhibition above about 68%
PrPC confirm: confirmation of inhibitors of cell surface human prion protein. 1,500 tested, 65% active. AID 743200. cell surface PrPC level, TR-FRET. shares compounds with PrPC surface inh. inhibition, % at 13.8 µM; in the data active = inhibition above about 25%
LD9 tox: counter-screen for PrPc inhibitors: cytotoxicity in LD9 cells; 1,500 tested, 29% active; luminescence viability; inhibition, % at 13.8 µM; AID 743201; shares compounds with PrPC surface inh; in the data active = inhibition above about 9.5%
Each line names hits and unclear results; the compound was inactive in the other large screens (follow-up assays come after a bar, where shown); ! = not confirmed by another sample. Shown are actives, neighbours in structure and some others; about 1.4% of the full set was active somewhere.

COC(=O)[C@]12C[C@H](CC(=O)N3CCCCC3)C(=O)N(CCC3=CCCCC3)C1=C[C@H](C(C)C)O[C@@H]2C1CC1	PrPC surface inh 29 (no result: BJeLR viability, Sa RN4220 lethal, 3CLpro inhibitor, DUSP3 inh, Sa ugtP lethal) | PrPC confirm 32 | LD9 tox inactive
CCCCCCCCN1C(CC(=O)O)c2ccc(C(F)(F)F)cc2S1(=O)=O (centres undefined)	none (no result: BJeLR viability, 3CLpro inhibitor, DUSP3 inh, PrPC surface inh)
CCC(CC)CN1C(Nc2ccccc2)=NCC1C (centres undefined)	none (no result: BJeLR viability, 3CLpro inhibitor, DUSP3 inh, PrPC surface inh)
Cc1cc(NC(=O)CSc2ncnc3ccccc23)no1	PrPC surface inh 36 | PrPC confirm 94 | LD9 tox inactive
O=C1C=C(c2cccc3c2Oc2ccccc2S3)CC(c2ccc(Cl)cc2)C1 (centres undefined)	none (no result: BJeLR viability, 3CLpro inhibitor, DUSP3 inh, PrPC surface inh)
COc1ccc(C2CC(=O)C=C(c3ccc4c(c3)OCCO4)C2)cc1 (centres undefined)	none (no result: BJeLR viability, 3CLpro inhibitor, DUSP3 inh, PrPC surface inh)
O=C(C1=C(O)C(=O)N(CCN2CCOCC2)C1c1cccc(F)c1)c1cc2ccccc2o1 (centres undefined)	PrPC surface inh 42 | PrPC confirm 70 | LD9 tox inactive
CC(C)OC(=O)CSc1nc2c(c(C3CC=CCC3)c1C#N)CCC2 (centres undefined)	none
CCCC(=O)NC(c1ccc(Cl)cc1)c1ccc2cccnc2c1O (centres undefined)	none (no result: Sa RN4220 lethal, Sa ugtP lethal)
CC(C)(C)c1ccc(-n2nc(C#N)c(Cl)cc2=O)cc1	BJeLR viability 56, PrPC surface inh 69 | PrPC confirm 70 | LD9 tox 98
CC(=O)c1ccc(NC(=S)NC(=O)/C=C/c2ccco2)cc1	none
Cc1[nH]n(-c2ccccc2)c(=O)c1C=NNC(=O)c1cccc([N+](=O)[O-])c1	none (no result: BJeLR viability, 3CLpro inhibitor, DUSP3 inh, PrPC surface inh)
CCOC(=O)CNC(=O)CSc1nc(Cc2ccccc2)nc2ccccc12	none
CC(C)CSc1nnc2c3ccccc3n(C)c2n1	PrPC surface inh 58 | PrPC confirm 66 | LD9 tox inactive
Cc1cccc(N2C(=O)N3C4c5ccccc5OCC4C(c4ccccc4)[C@@]3(C)C2=O)c1 (some centres undefined)	none (no result: BJeLR viability, 3CLpro inhibitor, DUSP3 inh, PrPC surface inh)
Cn1c(SCC(=O)N2CCc3ccccc3C2)nnc1-c1ccncc1	PrPC surface inh 41 | PrPC confirm inactive | LD9 tox inactive
CC(C)(C)OC(=O)N1CCC(N[C@@H](Cc2ccccc2)C(=O)NCCc2c[nH]c3ccccc23)(C(=O)NC2CCCCC2)CC1	PrPC surface inh 27 (no result: BJeLR viability, Sa RN4220 lethal, 3CLpro inhibitor, DUSP3 inh, Sa ugtP lethal) | PrPC confirm inactive | LD9 tox inactive
CCc1cc2ccccc2nc1SCC(=O)Nc1cc(C)on1	PrPC surface inh 30 | PrPC confirm 69 | LD9 tox inactive
COC(=O)COc1ccc(Cl)cc1C1Nc2ccccc2C(=O)N1c1ccc(OC)cc1 (centres undefined)	none
Cc1ccccc1C=CC1=NCCN1	none (no result: BJeLR viability, 3CLpro inhibitor, DUSP3 inh, PrPC surface inh)
O=C(O)c1ccc(CN2C[C@@H](CO)O[C@@H](n3cnc4c(Nc5ccccc5)ncnc43)C2)cc1	none (no result: BJeLR viability, Sa RN4220 lethal, 3CLpro inhibitor, DUSP3 inh, Sa ugtP lethal)
O=C1C(=O)c2cccc3cccc1c23	none
CC(C)(C)OC(=O)N1CCC(N[C@@H](Cc2c[nH]c3ccccc23)C(=O)NCC(c2ccccc2)c2ccccc2)(C(=O)NC2CCCCC2)CC1	none (no result: BJeLR viability, Sa RN4220 lethal, 3CLpro inhibitor, DUSP3 inh, Sa ugtP lethal)
O=C1[C@H]2[C@@H](c3ccccc3)N[C@]3(CCCN(Cc4ccc(Br)cc4)C3=O)[C@H]2C(=O)N1Cc1ccccc1	none (no result: BJeLR viability, Sa RN4220 lethal, 3CLpro inhibitor, DUSP3 inh, Sa ugtP lethal)
CCCCCCCCN1C(=O)[C@@H](CC(=O)N2CCOCC2)C[C@@]2(C(=O)OC)C1=C[C@H](C(C)C)O[C@@H]2C1CC1	none (no result: BJeLR viability, Sa RN4220 lethal, 3CLpro inhibitor, DUSP3 inh, Sa ugtP lethal)
CCCc1nc(SCC(=O)NC2CCCC2)c2ccccc2n1	PrPC surface inh 34 | PrPC confirm 43 | LD9 tox inactive
C#CCOCCOCCOCCNc1nc(N2CCN(C(=O)CCCCCCCCCCNC(=O)Cn3cc(CC(C)O)nn3)CC2)nc(N2CCN(C(=O)CCCCCCCCCCNC(=O)C(CO)n3cc(CCCSC)nn3)CC2)n1 (centres undefined)	none (no result: BJeLR viability, 3CLpro inhibitor, DUSP3 inh, PrPC surface inh)
CN(C)S(=O)(=O)Oc1cccc(C(=O)Nc2ccc(Cl)cc2)c1	PrPC surface inh 27 | PrPC confirm 29 | LD9 tox 12
OC[C@@H]1CN(Cc2ccc(Cl)cc2)C[C@H](n2cnc3c(Nc4ccccc4)ncnc32)O1	PrPC surface inh 41 (no result: BJeLR viability, Sa RN4220 lethal, 3CLpro inhibitor, DUSP3 inh, Sa ugtP lethal) | PrPC confirm inactive | LD9 tox inactive
Cc1[nH]n(-c2ccccc2)c(=O)c1/C=N/NC(=O)c1cccc(F)c1	PrPC surface inh 52 (no result: Sa RN4220 lethal, Sa ugtP lethal) | PrPC confirm 54 | LD9 tox 23
CC1CCN(c2ccc3nnc(CCC(=O)N4CCN(c5ccc(F)cc5)CC4)n3n2)CC1	PrPC surface inh 40 | PrPC confirm inactive | LD9 tox inactive
NC(=O)CSc1nc(-c2ccccc2)nc2ccccc12	PrPC surface inh 70 (no result: DUSP3 inh) | PrPC confirm 72 | LD9 tox inactive
C/C(=N\Nc1nc2ccccc2[nH]1)c1ccccn1	BJeLR viability 74, PrPC surface inh 26 (no result: Sa RN4220 lethal, Sa ugtP lethal) | PrPC confirm 48 | LD9 tox 69
COc1ccc(-n2c(=S)[nH]c3sc(-c4ccccc4)cc3c2=O)c(OC)c1	none
C=C1C(=O)OC2CC1C(OC(C)=O)CC(C)=CCCC(C)=CCCC2(C)O (centres undefined)	PrPC surface inh 29 (no result: BJeLR viability, Sa RN4220 lethal, 3CLpro inhibitor, DUSP3 inh, Sa ugtP lethal) | PrPC confirm 33 | LD9 tox 43
CC1(C)OC(CC(=O)O)[C@]23COC(C(=O)[C@]4(C)C2CC[C@@]2(C)C(c5ccoc5)OC(=O)C5O[C@]524)C13 (some centres undefined)	none (no result: BJeLR viability, 3CLpro inhibitor, DUSP3 inh, PrPC surface inh)
Cc1onc(-c2c(F)cccc2Cl)c1C(=O)Nc1nnc(C(F)(F)F)s1	PrPC surface inh 62 | PrPC confirm 81 | LD9 tox inactive
Cc1ncc(CO)c(/C=N/NC(=O)c2cc3c(s2)CCCC3)c1O	PrPC surface inh 40 (no result: Sa RN4220 lethal, Sa ugtP lethal) | PrPC confirm inactive | LD9 tox 15
CCCCn1c(=N)n(CC(=O)c2ccc(Br)s2)c2ccccc21	PrPC surface inh 37 | PrPC confirm 83 | LD9 tox 28
O=C(NCc1ccccc1)C1=CC(C2CC2)CC(OCc2ccc(CO)cc2)O1 (centres undefined)	none (no result: BJeLR viability, 3CLpro inhibitor, DUSP3 inh, PrPC surface inh)
CCOc1ccc(C2SCC(=O)Nc3c2c(=O)[nH]n3C2CCCCCC2)cc1 (centres undefined)	PrPC surface inh 51 | PrPC confirm inactive | LD9 tox inactive
Cc1ccc2nc(-c3ccc(CN4CCC5(CC4)CNc4ccccc45)cc3)c(-c3ccccc3)nc2c1	none (no result: BJeLR viability, Sa RN4220 lethal, 3CLpro inhibitor, DUSP3 inh, Sa ugtP lethal)
CC(C)(C)c1nnc(NN=Cc2cc(Br)ccc2O)n(N)c1=O	none (no result: BJeLR viability, 3CLpro inhibitor, DUSP3 inh, PrPC surface inh)
COCCCNC(=O)/C(C#N)=C/c1cccc(NC(=O)c2ccccc2Cl)c1	none (no result: Sa RN4220 lethal, Sa ugtP lethal)
COc1cccc(-c2cc3c(=O)n(-c4ccccc4)c(=S)[nH]c3s2)c1	PrPC surface inh 31 | PrPC confirm 67 | LD9 tox inactive
CC(=O)Oc1ccc(C(=O)Nc2cccc(C(=O)c3ccc(C)c(C)c3)c2)cc1	PrPC surface inh 35 (no result: 3CLpro inhibitor, DUSP3 inh) | PrPC confirm inactive | LD9 tox inactive
C[C@@H]1CC=C[C@H]2[C@H]1C(=O)N(Cc1ccccc1)[C@H]2c1ccc2ccccc2c1Br	PrPC surface inh 42 (no result: Sa RN4220 lethal, 3CLpro inhibitor, Sa ugtP lethal) | PrPC confirm 50 | LD9 tox inactive
CC(=NNc1nc2ccccc2[nH]1)c1cccs1	none (no result: BJeLR viability, 3CLpro inhibitor, DUSP3 inh, PrPC surface inh)
COc1ccc(CCN(C)Cc2cccc3ccccc23)cc1OC	none
